Shown are actives, neighbours in structure and some others; about 1.9% of the full set was active somewhere.
PABP1 MLLE inh – inhibitors of PABP1 MLLE–PAM2 peptide binding, primary screen, biochemical, fluorescence polarization, FITC-PAM2, GST-MLLE; hit rate 0.36% among 360,000; Polyadenylate-binding protein 1 (Homo sapiens), P11940; inhibition, % at 20 µM; AID 588489, 2011; in the data active = inhibition above about 35%, passing the limit was not always enough;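 also: plate controls were DMSO wells with GST-MLLE for no effect and wells lacking GST-MLLE protein for full effect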
eIF4H inh – human eIF4H binding inhibitors, primary screen, translation initiation inhibitor project, biochemical, uHTS, fluorescence polarization; Eukaryotic translation initiation factor 4H (Homo sapiens), Q15056; eIF4H fluorescence polarization binding assay; inhibition, % at 35 µM; hit rate 0.94% among 290,000; AID 2012, 2009;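 also: calls also rest on retests at 20 µM and on dose response follow-up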
eIF4E-4G inh – eIF4E–eIF4G protein interaction inhibitors, primary screen, biochemical, uHTS, TR-FRET, eIF4GI fragment; Eukaryotic translation initiation factor 4E (Mus musculus) + Eukaryotic translation …; TR-FRET eIF4E-eIF4GI(517-606) binding, 2 h; inhibition, % at 21.7 µM; hit rate 0.37% among 220,000; AID 782, 2007;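 active = inhibition above about 30%, limit read from the data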;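 also: 0% = full FRET control wells and 100% = background wells lacking eIF4GI fragment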
PABP polyA inh – PABP poly(A) RNA binding inhibitors, primary screen, biochemical, fluorescence polarization, uHTS. AID 2014, 2009. hit rate 1% among 290,000. calls only at 35 µM;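 also: calls also rest on retests at 20 µM and on dose response follow-up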
14-3-3 Bad inh – inhibitors of 14-3-3 zeta/Bad binding, primary screen, biochemical, TR-FRET, bovine 14-3-3 zeta | inhibition, % at 21.7 µM | TR-FRET 14-3-3zeta/Dy647-pBad peptide displacement, 1 h | hit rate 0.71% among 220,000;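 active = inhibition above about 70%, limit read from the data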;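 also: 0% = full 14-3-3 plus peptide FRET controls and 100% = background without 14-3-3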
Target sequence (P63103 whole entry, looked up): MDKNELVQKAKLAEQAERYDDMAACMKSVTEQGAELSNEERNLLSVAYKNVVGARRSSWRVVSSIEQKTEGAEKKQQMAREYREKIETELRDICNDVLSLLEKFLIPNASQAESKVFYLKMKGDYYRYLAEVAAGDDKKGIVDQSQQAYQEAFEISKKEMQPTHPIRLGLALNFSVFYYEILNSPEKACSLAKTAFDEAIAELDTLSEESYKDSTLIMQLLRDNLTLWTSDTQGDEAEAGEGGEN
The depositor's hits bear a star; i = inactive; ? = inconclusive; . = not tested or not shown; + = active, no number; [ ] = another dose, or the depositor's remark. Unless noted, no rule for the calls is given here.

SMILES | PABP1 MLLE inh | eIF4H inh | eIF4E-4G inh | PABP polyA inh | 14-3-3 Bad inh
OCC(O)/C=N/Nc1nc(N2CCCCC2)nc(N2CCCCC2)n1 (centres undefined) | 4 | 6 | -3 | i | -17
CCOC(=O)c1ccccc1NC(=O)CSc1nc2[nH]ncc2c(=O)[nH]1 | -9 | . | . | . | .
COc1ccc(NC(=O)C2Cc3ccccc3CN2C(=O)c2ccccc2)cn1 (centres undefined) | 71* | ? | -3 | ? | 5
Cc1ccc(CNC(=O)CSc2ccsc2[N+](=O)[O-])cc1 | -7 | 9 | -2 | i | -12
NC(=O)CC(NC(=O)c1ccc(Br)cc1)c1ccc(N2CCCCCC2)c([N+](=O)[O-])c1 (centres undefined) | 9 | -8 | . | i | .
CN(CC(=O)Nc1ccccc1N1CCOCC1)CC(=O)Nc1ccc(F)c(F)c1F | -1 | -7 | 1 | i | -20
CCOC(=O)C1CCCN(Cc2cccs2)C1 (centres undefined) | 5 | 5 | 14 | i | 71*
COc1ccc(CNC(=O)c2sc(=O)n(Cc3ccccc3OC)c2C)cc1 | -1 | . | . | . | .
CCCn1c(/C=C/c2cc[n+](C)cc2)nc2ccccc21 | -20 | 38 | . | + | .
Cc1ccc(C(=O)NC(=S)Nc2cccc(-c3nc4ccccc4s3)c2)cc1 | 41* | 10 | 0 | i | -10
COc1ccc(Nc2nc3[nH]c(=O)cc(O)c3s2)cc1 | -19 | 56* | 4 | i | -11
O=C(/C=C/c1ccco1)NC(=S)Nc1ccccc1 | 10 | 27 | . | i | .
Cc1cc(C(=O)CSc2nc(N)cc(N)n2)c(C)n1C1CC1 | 1 | 81* | 2 | i | -12
Cc1cc(O)c(/C=N/c2ccccn2)c(=O)o1 | 1 | 89 | 2 | i | -4
Cc1cc(C)cc(C(=O)NCC(=O)OCC(=O)N2c3ccccc3NC(=O)C2(C)C)c1 | 8 | 76* | 14 | + | 7
CCOC(=O)c1ccc(N2C(=O)C3C(/C=C/c4ccccc4)OC4(C(=O)c5ccccc5C4=O)C3C2=O)cc1 (centres undefined) | 0 | 57 | 5 | + | -19
O=C(CSC1=NC2(CCCCC2)N=C1c1ccccc1)Nc1ccc2c(c1)OCCO2 | 46* | ? | -1 | ? | 7
COc1ccc(Cl)cc1NC(=O)CN(C(=O)c1ccco1)C1CCCCC1 | 36* | 1 | 2 | i | 2
CCOc1ccc(-c2cc(C(=O)NCc3cc(OC)cc(OC)c3)[nH]n2)c(C)c1 | 3 | . | . | . | .
Cc1ccc(-n2c(SCC(N)=O)nc3c(oc4ccccc43)c2=O)cc1 | 6 | -12 | . | i | .
O=C1CCCC(=O)C1CS(=O)(=O)c1ccccc1 | 52* | -8 | 8 | i | -10
O=C1N=C2N(CCN3CCCCC3)c3ccccc3N2/C1=C\c1ccc([N+](=O)[O-])o1 | . | 9 | 12 | i | 88*
Cc1nc(C(F)(F)F)ccc1C(=O)N1CCCC(C)(C(=O)O)C1 (centres undefined) | -2 | . | . | . | .
C/C=C\C(=O)Nc1cccc(C2=NOC3(C2)C[C@H](C(N)=O)N(C(=O)/C=C/CC)C3)c1 (some centres undefined) | -17 | -4 | -6 | i | 0
O=C(CN1CCCC1)Nc1c2c(nc3ccccc13)N(Cc1ccccc1)CC2 | 20 | -2 | 0 | i | 84*
SMILES | PABP1 MLLE inh | eIF4H inh | eIF4E-4G inh | PABP polyA inh | 14-3-3 Bad inh
COc1cc(/C=N\Nc2ccc([N+](=O)[O-])cc2)ccc1OCC(=O)Nc1ccc(C)c(C)c1 | 7 | ? | -11 | + | 62
O=C(CN1CCCCC1)Nc1ccc(F)c(Cl)c1 | 5 | 2 | 1 | i | -17
CC(NC(=S)Nc1ccccc1C(F)(F)F)C1CC2CCC1C2 (centres undefined) | 46* | -5 | 1 | i | 2
CC(C)c1nnc(SCC(=O)NCCC2=CCCCC2)n1N | 42* | 6 | 2 | i | -5
CCN=c1scc(C)n1/N=C/c1ccc(O)c(O)c1O | 20 | 82* | 7 | + | -1
CC[C@]1(C(=O)OC)[C@H]2C(=O)N(C)C(=O)[C@H]2[C@H]2CN=C(SCc3ccc(OC)cc3)N21 | 5 | . | . | . | .
COc1ccccc1CNC(=O)CCS(=O)(=O)c1ccc(Cl)cc1 | 4 | . | . | . | .
CN(Cc1ccc(Br)cc1)C(=O)CCN1C(=O)c2cccc([N+](=O)[O-])c2C1=O | 2 | -18 | . | i | .
CCN(CC(=O)NCc1ccc(Cl)cc1)C(=O)/C=C/c1ccccc1 | -5 | 3 | . | i | .
O=C(CNC(=O)c1ccc(F)cc1)NCc1ccc(S(=O)(=O)N2CCOCC2)cc1 | 17 | . | . | . | .
COc1cccc(C(=O)Nc2ccc(C3CC3(Cl)Cl)cc2)c1 (centres undefined) | -5 | + | 2 | i | -15
O=C(CN1CCN(S(=O)(=O)c2ccc(Br)cc2)CC1)N/N=C/c1cccnc1 | -15 | -2 | 0 | i | 22
Nc1cc(-c2nn[nH]n2)ccc1F | -8 | 30 | 4 | i | 72*
CNC(=O)c1ccc(-n2cccn2)nc1 | 14 | 5 | 0 | i | -7
COc1ccccc1N1CCN(CCN2C(=O)C3CCCCN3C2=O)CC1 (centres undefined) | 5 | 0 | . | i | .
COc1ccc(CN2C[C@H](Cc3ccccc3)[C@@H](CC(=O)Nc3ccccc3)C2=O)cc1 | . | 4 | . | i | .
O=C(O)CCCN1C(=O)/C(=C/C=C/c2ccco2)SC1=S | 6 | 98* | 32* | + | 76*
Cc1cc2cc(CNC(=O)c3ccco3)ccc2n1C | 37 | 53* | -16 | + | -4
O=c1nc(N/N=C/C=C/c2ccccc2)cn[nH]1 | -3 | 4 | 5 | i | -4
NC(c1csc(Nc2nccc(C(F)(F)F)n2)n1)C1CCCCC1 (centres undefined) | 6 | . | . | . | .
COc1cc(NC(=O)CN2C(=O)c3ccccc3S2(=O)=O)cc(OC)c1 | -3 | . | . | . | .
CCC12OC(=N)C(C#N)(C1C)C(C#N)(C#N)C(c1ccccc1)O2 (centres undefined) | 20 | ? | 3 | + | -1
COc1ccc(Cc2nnc(NC(=O)C3CCCO3)s2)cc1OC (centres undefined) | 45* | -7 | 7 | i | -10
Cc1cccc(C(=O)N[C@H](C(=O)OCc2cc(=O)n3c(n2)sc2ccccc23)C(C)C)c1 | -7 | 85* | 15 | + | 8
O=C(Nc1ccccc1Cl)C1CCCN(S(=O)(=O)c2ccc(F)cc2)C1 (centres undefined) | 6 | -8 | 0 | i | 77*
COc1ccccc1C(=O)NC(CCSC)C(=O)NC1CCCCCC1 (centres undefined) | -13 | 92 | -1 | + | -9
C=CCNC(=O)CSc1nc2cc(C(=O)OCC)ccc2n1CC | -8 | -3 | 4 | i | 8
O=C(Oc1ccc(C(=S)N2CCOCC2)cc1Br)c1cc(Cl)ccc1Cl | 33 | -8 | -9 | i | -11
Cc1ccc(-c2nc3cnccn3c2Nc2c(C)cccc2C)o1 | 39* | 10 | -1 | i | -3
